High-throughput results deposited in PubChem by National Center for Advancing Translational Sciences (NCATS).
Giardia FBPA inh: Giardia lamblia aldolase inhibition. 290,000 tested, 0.71% active. AID 2451. Potency, µM (highest dose often 59.6 µM), most hits filed as inhibitors. purified Giardia FBPA; note: nearly all actives have a fitted effect of over 55% in size
Target sequence (A8B2U2 whole entry, looked up): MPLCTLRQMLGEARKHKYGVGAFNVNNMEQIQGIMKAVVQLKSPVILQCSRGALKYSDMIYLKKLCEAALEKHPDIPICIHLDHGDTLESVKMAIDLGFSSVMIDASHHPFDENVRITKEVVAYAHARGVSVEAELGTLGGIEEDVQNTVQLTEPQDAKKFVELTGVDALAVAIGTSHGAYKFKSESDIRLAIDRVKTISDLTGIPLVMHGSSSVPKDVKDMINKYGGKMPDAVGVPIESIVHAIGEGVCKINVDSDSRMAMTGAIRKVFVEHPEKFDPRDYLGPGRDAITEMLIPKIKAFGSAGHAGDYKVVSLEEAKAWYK
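40 nM FBPA preincubated 10 min at RT with compound (up to 57.5 uM final), then substrate plus GAPDH/TPI/NAD/arsenate coupling and diaphorase/resazurin added. Fluorescence read after 20 min at RT, 525/598 nm.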
FMDV inh: antivirals against foot and mouth disease virus. FMDV antiviral cell-based qHTS. Potency, µM (highest dose often 57.9 µM), actives largely listed as inhibitors. 410,000 tested, 1.2% active; calls by dose curve; tested in HEK293T cells; note: read-out not given here; nearly all actives have a fitted effect of over 45% in size
VACV Venus inh: inhibitors of vaccinia virus (Venus reporter). Vaccinia virus Venus reporter expression, fluorescence. Potency, µM (series often up to 36.5 µM), most hits filed as inhibitors. 330,000 tested, 0.46% active; calls by dose curve; tested in A549 cells; note: nearly all actives have a fitted effect of over 30% in size
HCV inh: HCV inhibition; Huh7.5.1 HCVcc-Cre infection, luciferase reporter, 44 h; Potency, µM (doses to about 41.8 µM), usual class: inhibitors; 340,000 tested, 3.4% active; AID 651820
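After 44 h co-culture of compound, cells and HCVcc-Cre (~0.5 moi), substrate is added for 15 min at room temperature and luciferase measured over 15 sec. Cells were seeded at 1,000/well and pre-cultured 4 h.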
HCMV inh: blocks human cytomegalovirus replication. HFF cells, HCMV-luciferase reporter, 72 h; hits give low values. 410,000 tested, 4.5% active. activity change, negative = inhibition, % at 57.5 µM; in the data active = activity change below about -60%; inconclusive = no clear call, values can overlap the other calls; inactive = above about -39%
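Two compound doses tested in HFFs infected with HCMV-luciferase, MOI 1 PFU/cell, 72 h at 37C. Lysate luminescence read with OneGlo; data normalized against buffer-only and 10uM Salinomycin inhibitor controls.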
Vaccinia mCherry: inhibitors of vaccinia virus infection (mCherry reporter signal); Vaccinia virus mCherry reporter infection, fluorescence; Potency, µM (titrated, usually from 36.5 µM), most hits filed as inhibitors; 310,000 tested, 0.63% active; AID 720579; calls by dose curve; tested in A549 cells; note: nearly all actives have a fitted effect of over 35% in size
Each line names hits and unclear results; the compound was inactive in the other large screens; ! = a repeat was not active. Rows were chosen to be rich in hits. Some 7.5% of all compounds tested hit in one or more screens of this group. Unless noted, calls come from the whole dose curve; as a rule, active = well fitted curve in the direction sought with a large enough effect; inconclusive = small, poorly fitted or top-dose-only effect, or another doubt; inactive = no such curve, though single readings can be large; an effect the other way counts as inactive or inconclusive.

COc1ccc(C(=O)Cn2c(NCCCl)nc3ccccc32)cc1	Giardia FBPA inh inconclusive (no result: VACV Venus inh, Vaccinia mCherry)
COC(=O)C1=C(c2ccc(F)cc2F)C[C@@H]2CC[C@H]1N2C(=O)N1CCC(O)CC1	HCMV inh -62 (no result: Giardia FBPA inh)
Cc1nn2c(NCC(C)C)c3c(nc2c1-c1ccccc1)CCC3	HCV inh 6.3µM (no result: HCMV inh)
O=C(NC1CCCC1)c1ccc(COc2ccccc2Br)o1	HCV inh 12.6µM (no result: Giardia FBPA inh, VACV Venus inh, Vaccinia mCherry)
CCCn1c(SC(C)C(=O)O)nc2ccccc21 (centres undefined)	none (no result: VACV Venus inh, HCMV inh, Vaccinia mCherry)
N#CCSc1nnc(COc2cccc3ccccc23)n1-c1ccccc1	FMDV inh 14µM, HCV inh inconclusive (no result: VACV Venus inh, Vaccinia mCherry)
Cc1ccc(C(CC(=O)NCC2(c3ccccc3)CCCC2)c2ccccc2)c(O)c1 (centres undefined)	FMDV inh 7.94µM (no result: Giardia FBPA inh, HCV inh)
CCCCn1nc2cc(C(=O)NCC34CC5CC(CC(C5)C3)C4)ccc2c1OC	FMDV inh inconclusive, VACV Venus inh inconclusive, Vaccinia mCherry 6.3µM
CN(C)c1ncc(C2=C(Cl)C(=O)C(N3CCCC3)=C(Cl)C2=O)s1	FMDV inh inconclusive, HCV inh 7.9µM, HCMV inh -64 (no result: Giardia FBPA inh, VACV Venus inh, Vaccinia mCherry)
COc1cc(S(=O)(=O)Nc2ccc3c(c2)C(=O)N(C)C3=O)ccc1NC(C)=O	none (no result: Giardia FBPA inh)
COC(=O)c1ccccc1-c1cc(C)cc2c1OC(CNC(=O)c1cnc(C)cn1)C2 (centres undefined)	none (no result: Giardia FBPA inh, HCV inh, HCMV inh)
CC(C)c1ccccc1NC(=O)COC(=O)c1c2c(nc3ccccc13)CCN(Cc1ccccc1)C2	HCV inh inconclusive (no result: VACV Venus inh, Vaccinia mCherry)
Cc1ccc2nc(/C(C#N)=C/c3ccc(-c4cccc([N+](=O)[O-])c4)o3)[nH]c2c1	HCMV inh -62
CC1(c2ccc(Cl)cc2)NC(=O)N(CC(=O)N2CCc3ccccc32)C1=O (centres undefined)	none (no result: Giardia FBPA inh, VACV Venus inh, Vaccinia mCherry)
CCCCN(C(=O)Cc1ccc([N+](=O)[O-])cc1)C(C(=O)Nc1c(C)cccc1C)C(=O)c1ccc(OC)cc1 (centres undefined)	none (no result: Giardia FBPA inh, FMDV inh, VACV Venus inh, HCV inh, Vaccinia mCherry)
CCc1cc2c(SCC(=O)N3CC(=O)Nc4ccccc43)ncnc2s1	HCMV inh -60 (no result: VACV Venus inh, Vaccinia mCherry)
CCN(Cc1ccc(NC(C)=O)cc1)CC1CCCN(CCc2cccc(OC)c2)C1 (centres undefined)	FMDV inh inconclusive, HCV inh inconclusive (no result: VACV Venus inh, Vaccinia mCherry)
CCOC(=O)N1CCN(C(=O)CN(c2cccc(C)c2)S(=O)(=O)c2ccccc2)CC1	none (no result: VACV Venus inh, Vaccinia mCherry)
Cc1ccc(S(=O)(=O)N2CCCC2)cc1[N+](=O)[O-]	none
O=C(Nc1cc2c3c(c1)CC(=O)N3CCC2)c1ccc(F)cc1	none (no result: Giardia FBPA inh)
Cc1ccc(CSc2nc(=O)c3c(C)cc(C)nc3n2C2CC2)cc1	FMDV inh inconclusive, HCMV inh -101.3 (no result: Giardia FBPA inh, HCV inh)
CCN(CC)CCN(C(=O)c1ccc2c(c1)OCCO2)c1nc2cc3c(cc2s1)OCO3	Giardia FBPA inh inconclusive, HCV inh inconclusive
CCc1c(C)nc2cc(-c3ccc(OC)c(OC)c3)nn2c1N1CCCC1	VACV Venus inh inconclusive, HCV inh 1.8µM, HCMV inh inconclusive (no result: FMDV inh)
CCOC(=O)COc1ccc(/C=C(\C#N)c2nc3ccc(C)cc3[nH]2)cc1OC	VACV Venus inh inconclusive, HCMV inh -105, Vaccinia mCherry inconclusive (no result: Giardia FBPA inh, HCV inh)
O=[N+]([O-])c1cccc(-c2cc(-c3cc(Br)ccc3O)[nH]n2)c1	FMDV inh 28µM, VACV Venus inh inconclusive, HCV inh 10µM, HCMV inh inconclusive, Vaccinia mCherry inconclusive
Cc1c(Cl)cccc1NC(=O)COC(=O)c1c2c(nc3ccccc13)CCN(Cc1ccccc1)C2	FMDV inh inconclusive, VACV Venus inh inconclusive, HCV inh inconclusive, Vaccinia mCherry 11µM
COc1ccccc1NC(=O)N1CCc2[nH]c3ccc(Cl)cc3c2C1	FMDV inh inconclusive, VACV Venus inh inconclusive, HCV inh 11µM, Vaccinia mCherry inconclusive
COc1ccc(C(C)(O)c2nc(-c3ccccc3)cs2)cc1 (centres undefined)	HCMV inh -78.2 (no result: Giardia FBPA inh, HCV inh)
CN(C)c1ccc(CNC(=O)c2cnc(N3CCN(Cc4cccc(C(F)(F)F)c4)C3=O)o2)cc1	none (no result: Giardia FBPA inh, FMDV inh, VACV Venus inh, HCV inh, Vaccinia mCherry)
CC1CNCCN1S(=O)(=O)c1cccc2cnccc12 (centres undefined)	FMDV inh inconclusive, VACV Venus inh inconclusive, HCV inh inconclusive, HCMV inh -64!, Vaccinia mCherry inconclusive
Cc1nc2c(-c3ccccc3)c(C)nn2c(C)c1CCC(=O)NCc1ccccc1	none (no result: Giardia FBPA inh, HCV inh)
COc1ccccc1NC(=O)c1nn(C)c(C(=O)Nc2ccccc2OC)c1[N+](=O)[O-]	none
COc1ccc(C(=O)Nc2nnc(Cc3ccc(OC)c(OC)c3)s2)c(OC)c1	HCV inh 11.2µM
COc1ccc(N(C)C(=O)c2cc3c(s2)-c2ccc(Cl)cc2S(=O)(=O)C3)c(OC)c1	FMDV inh 28µM, HCV inh inconclusive, HCMV inh inconclusive (no result: VACV Venus inh, Vaccinia mCherry)
Cc1ccc2nc(/C(C#N)=C\c3ccc(Oc4ccc(C(F)(F)F)cc4[N+](=O)[O-])cc3)[nH]c2c1	HCMV inh inconclusive
COC(=O)C1=C(c2ccc(F)cc2OCc2ccccc2)C[C@@H]2CC[C@H]1N2C(=O)NC(C)C	HCV inh inconclusive (no result: Giardia FBPA inh)
Cc1cc(NCc2ccccn2)n2ncc(-c3ccccc3)c2n1	HCV inh 2.8µM, HCMV inh -66
Cc1nc2c(-c3ccccc3)c(C)nn2c(C)c1CCC(=O)NCc1ccco1	HCMV inh -97.6
CCc1cc2cc(C)ccc2nc1SCC(=O)N1CC(=O)Nc2ccccc21	HCV inh 7.1µM, HCMV inh inconclusive
CCNC(=O)O/N=C(\C)c1sc(-c2ccc(Cl)cc2)nc1C	HCV inh 10µM
COc1ccc(/C=C2/CCCC(CN(C)C)C2=O)cc1 (centres undefined)	HCV inh inconclusive (no result: Giardia FBPA inh)
Cc1cc2nc(-c3ccc(SCc4ccc(C#N)cc4)nc3)[nH]c2cc1C	FMDV inh inconclusive, HCV inh 11µM, HCMV inh inconclusive
O=C(Cc1ccccc1)Nc1ncccn1	HCV inh inconclusive (no result: Giardia FBPA inh)
O=C(CN(CCc1ccccc1)C(=O)c1csnn1)NCc1ccc(F)cc1	none
COC(=O)CSc1nc2ccccn2c(=O)c1C=O	none
COc1ccc(S(=O)(=O)N2CCN(CC(=O)Nc3cc(Cl)ccc3Cl)CC2)cc1	HCMV inh -71 (no result: Giardia FBPA inh)
Cc1sc(NC(=O)c2ccco2)c(C(c2cccnc2)N2CCC(C)CC2)c1C (centres undefined)	FMDV inh 18µM, HCV inh 8.9µM, HCMV inh -93 (no result: VACV Venus inh, Vaccinia mCherry)
CCCn1c(SCC(=O)C(C)(C)C)nc2ccccc21	HCMV inh -67
Cc1nn2c(NC(C)C)c3c(nc2c1-c1ccccc1)CCC3	none
Cc1ccsc1CN(C)CC(=O)Nc1ccc([N+](=O)[O-])cc1Cl	HCV inh 13µM, HCMV inh inconclusive
CCCn1c(N2CCN(Cc3ccc(Cl)cc3)CC2)nc2ccccc21	HCV inh 13µM
Cc1[nH][nH]c(=O)c1C(c1ccc(-c2cccc(C(=O)O)c2)o1)c1c(C)[nH][nH]c1=O	Giardia FBPA inh 20µM
Cc1ccc(C)c(NC(=O)CN(C)S(=O)(=O)c2ccc3c(c2)CCC(=O)N3)c1	none (no result: Giardia FBPA inh, HCV inh)
